Assay results published in PubChem BioAssay (NCI).
About 83,000 compounds went through this panel and 20% of them were active in at least one assay; those are over-represented in the sample as a whole.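 The test compound was applied at a single concentration to cells in 96-well plates for 48 hours, and percent growth was recorded.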 The source made the active and inactive calls. The calls were made as follows: active = growth percent below 10; inactive = the rest.

Tested on: SF-539 CNS
Experiment: NCI-60 one-dose screen, 48 h (100 = growth as untreated, 0 = no growth, -100 = all killed)
Conditions: 10 µM unless noted

How did the growth turn out when `COc1ccc2nc3ccccc3c(NCc3ccc(C)cc3)c2c1` was run?
The growth was 10.7% (inactive).

For `COc1cc(OC)cc(-c2ccc(-c3ccc(C(=N)N)s3)s2)c1`, which growth is on record?
Its growth is -92.2% (active).

Which growth does the source give for `COc1ccc(-c2cc(-c3cc4ccccc4oc3=O)n(-c3ccccc3)n2)cc1` here?
Its growth is 33.8% (inactive).

`O=C1c2cccc3cccc(c23)C(=O)N1CCCCCCCCCCN1C(=O)c2cccc3cccc(c23)C1=O` was tested. Which growth did it give?
The growth was 102% (inactive).

`O=C(CCCN1CCC(O)(c2ccc(Br)cc2)CC1)c1ccc(F)cc1` was tested. Which growth did it give?
Its growth is 77.8% (inactive).

For `O=C(c1ccc(OCCN2CCCCC2)cc1)c1c(-c2ccc(O)cc2)sc2cc(O)ccc12`, which growth is on record?
Its growth is 98.6% (inactive).

For `ClCCn1cnc2c(SCc3ccccc3Cl)ncnc21`, which growth is on record?
Its growth is 30.9% (inactive).

`O=C(N/N=C/c1ccc([N+](=O)[O-])o1)c1ccc(O)cc1` was tested. Which growth did it give?
Its growth is 8.11% (active).

`CCS(=O)(=O)Nc1cccc(Nc2c3cccc(C)c3nc3c(C)cccc23)c1OC` was tested. Which growth did it give?
The growth was -41.3% (active).

`CCN(C(=O)CCl)C(C)(C)C(SSSC(c1ccc(Cl)cc1)C(C)(C)N(CC)C(=O)CCl)c1ccc(Cl)cc1` (configuration not stated) was tested. Which growth did it give?
The growth was 87.7% (inactive).

Which growth does the source give for `CCOC(=O)C(CCCCC(NC(C)=O)(C(=O)OCC)C(=O)OCC)(NC(C)=O)C(=O)OCC` here?
The growth was 109% (inactive).

Which growth does the source give for `COc1ccc(-n2nc(C(=O)Nc3ccc(F)cc3)nc2-c2cc(OC)c(OC)c(OC)c2)cc1` here?
Its growth is 88.3% (inactive).

`ClC1=NC(Cl)C(Cl)=N/C1=N\c1ncn[nH]1` (configuration not stated) was tested. Which growth did it give?
The growth was 67.5% (inactive).

Which growth does the source give for `Oc1ccc(-c2nnc3c4[nH]ccc4ncn23)cc1` here?
Its growth is 101% (inactive).

For `COc1ccc(/C=N/NC(N)=S)c(OC)n1`, which growth is on record?
Its growth is 100% (inactive).

With `CC(C)(C)c1cc(C[P+](c2ccccc2)(c2ccccc2)c2ccccc2)cc(C(C)(C)C)c1O` as the compound, how does the growth read?
The growth was 3.24% (active).

Which growth does the source give for `FC(F)(F)c1cc(-c2nnc3n2N=C(Cl)CS3)cc(C(F)(F)F)c1` here?
Its growth is 109% (inactive).
